Assays:
Test in all cases: growth AUC relative to DMSO control (median of replicates) (fraction); higher = more growth (less inhibition), active = hit call of the paper
Settings in all cases: 20 µM; 24 h;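 active = AUC reduced over 20% with Padj below 0.05 in at least 2 of 3 replicates; inactive = otherwise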
Akkermansia muciniphila = tested on: Akkermansia muciniphila
In short: (§1)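 Gut bacterial monocultures were grown anaerobically at 37 °C in mGAM, starting at OD600 0.05, with 20 µM compound (1% DMSO) in round-bottom 96-well plates under pierced gas-permeable seals. OD600 was read hourly for 24 h. Area under the growth curve (minimum OD set to 0) was normalised to the plate median of DMSO controls, or to row and column medians on the industrial chemical plate. The value is the median of three biological replicates grown on separate days.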

Bacteroides caccae = tested on: Bacteroides caccae
In short: as §1

Bacteroides clarus = tested on: Bacteroides clarus
In short: as §1

Bacteroides dorei = tested on: Bacteroides dorei
In short: as §1

Bacteroides stercoris = tested on: Bacteroides stercoris
In short: as §1

[1] = tested on: Bacteroides thetaiotaomicron
In short: as §1

Bacteroides uniformis = tested on: Bacteroides uniformis
In short: as §1

[2] = tested on: Bifidobacterium longum subsp. longum
In short: as §1

Clostridium difficile = tested on: Clostridium difficile
In short: as §1

Collinsella aerofaciens = tested on: Collinsella aerofaciens
In short: as §1

Measured: growth AUC

CCOP(=O)(Sc1ccccc1)Sc1ccccc1
inactive: Akkermansia muciniphila 1.16 | Bacteroides caccae 0.985 | Bacteroides clarus 0.895 | Bacteroides dorei 0.927 | Bacteroides stercoris 0.795 | [1] 0.932 | Bacteroides uniformis 0.881 | [2] 1.02 | Clostridium difficile 0.984 | Collinsella aerofaciens 1.03

CNC(=O)Oc1ccccc1C(C)C
inactive: Akkermansia muciniphila 1.08 | Bacteroides caccae 1.01 | Bacteroides clarus 1.04 | Bacteroides dorei 1.03 | Bacteroides stercoris 1.23 | [1] 1.01 | Bacteroides uniformis 1.01 | [2] 0.965 | Clostridium difficile 1.02 | Collinsella aerofaciens 0.986

Cc1cc(Cl)ccc1OCC(=O)O.O.[Na]
inactive: Akkermansia muciniphila 1.25 | Bacteroides caccae 0.981 | Bacteroides clarus 1.01 | Bacteroides dorei 0.921 | Bacteroides stercoris 1.02 | [1] 1.05 | Bacteroides uniformis 0.993 | [2] 1.05 | Clostridium difficile 1.02 | Collinsella aerofaciens 0.98

COc1cc(Cl)c(OC)cc1Cl
inactive: Akkermansia muciniphila 1.03 | Bacteroides caccae 1.04 | Bacteroides clarus 1 | Bacteroides dorei 1.04 | Bacteroides stercoris 1.01 | [1] 1.04 | Bacteroides uniformis 1 | [2] 0.995 | Clostridium difficile 1.05 | Collinsella aerofaciens 1.11

COP(=S)(Oc1cc(Cl)c(Br)cc1Cl)c1ccccc1 (stereo not given)
inactive: Akkermansia muciniphila 0.925 | Bacteroides caccae 0.949 | Bacteroides clarus 0.928 | Bacteroides dorei 1.02 | Bacteroides stercoris 1.44 | [1] 0.98 | Bacteroides uniformis 0.993 | [2] 1.02 | Clostridium difficile 1.03 | Collinsella aerofaciens 0.976

COP(=O)(OC)SCn1c(=O)oc2cc(Cl)cnc21
inactive: Akkermansia muciniphila 0.883 | Bacteroides caccae 1.02 | Bacteroides clarus 0.983 | Bacteroides dorei 1.02 | Bacteroides stercoris 1.01 | [1] 1.01 | Bacteroides uniformis 1.03 | [2] 1.01 | Clostridium difficile 1 | Collinsella aerofaciens 1.03

Nc1cnn(-c2ccccc2)c(=O)c1Cl
inactive: Akkermansia muciniphila 0.895 | Bacteroides caccae 1.01 | Bacteroides clarus 0.992 | Bacteroides dorei 0.995 | Bacteroides stercoris 1.12 | [1] 1.01 | Bacteroides uniformis 0.997 | [2] 0.936 | Clostridium difficile 1.03 | Collinsella aerofaciens 1

O=C(O)c1nc(Cl)ccc1Cl
inactive: Akkermansia muciniphila 1.11 | Bacteroides caccae 1.01 | Bacteroides clarus 1.02 | Bacteroides dorei 1.03 | Bacteroides stercoris 1.11 | [1] 0.993 | Bacteroides uniformis 1.01 | [2] 1.03 | Clostridium difficile 0.975 | Collinsella aerofaciens 0.982

CCOC1Oc2ccc(OS(C)(=O)=O)cc2C1(C)C (stereo not given)
inactive: Akkermansia muciniphila 1.03 | Bacteroides caccae 0.907 | Bacteroides clarus 0.978 | Bacteroides dorei 0.889 | Bacteroides stercoris 0.897 | [1] 0.987 | Bacteroides uniformis 0.993 | [2] 1.01 | Clostridium difficile 0.99 | Collinsella aerofaciens 0.916

CCOP(=O)(OCC)Oc1ccc(S(C)(=O)=O)cc1
inactive: Akkermansia muciniphila 1.01 | Bacteroides caccae 0.99 | Bacteroides clarus 0.995 | Bacteroides dorei 1.01 | Bacteroides stercoris 0.937 | [1] 0.997 | Bacteroides uniformis 1.03 | [2] 1.04 | Clostridium difficile 0.991 | Collinsella aerofaciens 1.01

CCCN(CC)CC1COC2(CCC(C(C)(C)C)CC2)O1 (stereo not given)
inactive: Akkermansia muciniphila 0.871 | Bacteroides caccae 0.99 | Bacteroides clarus 0.952 | Bacteroides dorei 1.07 | Bacteroides stercoris 0.87 | [1] 1.02 | Bacteroides uniformis 1.04 | [2] 0.79 | Clostridium difficile 0.985 | Collinsella aerofaciens 0.981

O=S(=O)(Oc1ccc(Cl)cc1)c1ccc(Cl)cc1
inactive: Akkermansia muciniphila 1.09 | Bacteroides caccae 0.97 | Bacteroides clarus 0.998 | Bacteroides dorei 0.812 | Bacteroides stercoris 0.973 | [1] 0.972 | Bacteroides uniformis 0.995 | [2] 1.02 | Clostridium difficile 1.01 | Collinsella aerofaciens 0.961

CCOP(=O)(N=C1SCC(C)S1)OCC (stereo not given)
inactive: Akkermansia muciniphila 0.979 | Bacteroides caccae 0.995 | Bacteroides clarus 0.966 | Bacteroides dorei 1.03 | Bacteroides stercoris 0.983 | [1] 1.01 | Bacteroides uniformis 1.03 | [2] 1.03 | Clostridium difficile 0.977 | Collinsella aerofaciens 1

Clc1ccc(C2(Cn3cncn3)CC(Br)CO2)c(Cl)c1 (stereo not given)
inactive: Akkermansia muciniphila 1.07 | Bacteroides caccae 0.973 | Bacteroides clarus 0.982 | Bacteroides dorei 0.955 | Bacteroides stercoris 0.921 | [1] 0.961 | Bacteroides uniformis 0.944 | [2] 0.896 | Clostridium difficile 0.978 | Collinsella aerofaciens 0.951
